GRIN3A LBD mod = binders of NR3A ligand-binding domain, primary screen, biophysical, differential scanning fluorimetry, uHTS; Glutamate receptor ionotropic, NMDA 3A (GRIN3A) ligand-binding domain; NR3A LBD differential scanning fluorimetry, Tm shift; 0% = protein alone, 100% = glycine-bound protein; Tm shift relative to glycine control, % at 25 µM; 340,000 tested, 2.5% active;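 active = melting temperature shift of at least 10% of the positive control shift, at one fixed dose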
SUMO Mot1 rescue = yeast Mot1-301 growth rescue at high temperature, primary screen, SUMOylation pathway inhibitor project, S. cerevisiae, ATP luminescence, 38.5C | S. cerevisiae Mot1-301 growth rescue; percent above DMSO median, 100 means doubled | growth rescue, % at 18.8 µM | 320,000 tested, 1% active | AID 2716, 2010;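 active = every valid replicate shows activation above 250% relative to neutral control wells; inactive = the rest, any valid replicate at or below 250%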;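 also: OY570 slx delta 5 strain wells were the positive control but not used for scaling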
AI-2 QS modul = Vibrio harveyi AI-2 quorum sensing modulators, primary screen, JMH597 strain, luminescence/OD600 ratio; Vibrio harveyi JMH597 AI-2 luminescence/OD600 ratio, 9 h; stronger effect = lower value; strain lacks LuxN and CqsS sensors; 0 = neutral-control median; activity change, % at 7.5 µM; 300,000 tested, 0.4% active; AID 2094, 2009; in the data active = activity change below about -75%, passing the limit was not always enough;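 also: luminescence divided by OD600 gain over 9 h not by final OD600 alone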
H9c2 protect = cardioprotection against H2O2-induced cell death, primary screen, uHTS, H9c2 cells, ATPLite luminescence | H9c2 cardiomyocytes, H2O2 injury protection, 2 h | protection from H2O2 cell death, % at 20 µM | 360,000 tested, 0.63% active;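 active = compounds giving at least 50% protection of heart cells from peroxide-induced death in the single-dose screen, raw or plate-pattern-corrected value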;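 also: 0% = DMSO wells with peroxide and 100% = DMSO wells without peroxide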
NTR1 ag = agonists of human NTR1, primary screen, imaging, U2OS cells, beta-arrestin-GFP, high content; Neurotensin receptor type 1 (Homo sapiens), P30989; NTR1-U2OS beta-arrestin-GFP spot imaging, agonist mode; activation, % at 20 µM; 330,000 tested, 0.17% active; AID 493036, 2011;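 active = activation at or above 40% of the spot to cytoplasm intensity ratio, with at least 20 cells analyzed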;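 also: 0% = DMSO without peptide and 100% = 100 nM NTR1 peptide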
Target sequence (P30989 whole entry, looked up): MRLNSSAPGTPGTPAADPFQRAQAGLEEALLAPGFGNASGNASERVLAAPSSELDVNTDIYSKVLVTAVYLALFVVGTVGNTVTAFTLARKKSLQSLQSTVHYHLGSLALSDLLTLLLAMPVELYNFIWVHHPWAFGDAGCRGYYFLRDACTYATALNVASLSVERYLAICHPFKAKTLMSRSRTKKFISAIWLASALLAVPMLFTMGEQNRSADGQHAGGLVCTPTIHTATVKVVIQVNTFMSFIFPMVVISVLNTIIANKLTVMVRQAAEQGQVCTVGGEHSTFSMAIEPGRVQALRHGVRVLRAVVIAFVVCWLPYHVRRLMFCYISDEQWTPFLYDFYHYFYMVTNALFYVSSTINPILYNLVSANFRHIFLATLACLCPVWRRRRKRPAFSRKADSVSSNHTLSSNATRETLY
AHR activator = AHR activators, primary screen, cell-based, luminescence, luciferase reporter, human; activation, % at 5 µM; 320,000 tested, 2.5% active; Aryl hydrocarbon receptor (Homo sapiens), P35869; AID 2796, 2010; AHR-responsive luciferase reporter cells; in the data active = activation above about 47%;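 also: 0% = vehicle wells and 100% = reference agonist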
Starred values were filed as active, the others as inactive. An excerpt weighted towards active compounds, which were near 6.2% of everything screened.

`COc1ccc(N=C(C)C2=C(O)c3ccccc3C2=O)cc1` gave GRIN3A LBD mod -0.1, SUMO Mot1 rescue 0.0, AI-2 QS modul 6.5, H9c2 protect -6.9, NTR1 ag 1.2 and AHR activator -1.5.
For O=C(N/N=C/c1cccc2ccccc12)c1cccnc1 the results were GRIN3A LBD mod -5.7, SUMO Mot1 rescue -11.1, AI-2 QS modul -4.3, H9c2 protect 27.2, NTR1 ag -1.1 and AHR activator 53.5*.
Screening CCCCc1cc(=O)oc2cc(OCC(=O)Nc3ccccn3)ccc12 returned GRIN3A LBD mod 2.0, SUMO Mot1 rescue -8.8, AI-2 QS modul 21.2, H9c2 protect -9.6, NTR1 ag 2.2 and AHR activator 3.3.
`CCCn1c(C2CCCN2c2nc(-c3cccc(Br)c3)cs2)nc2ccccc21` (centres undefined) gave GRIN3A LBD mod -9.0, SUMO Mot1 rescue -15.7, AI-2 QS modul 11.2, H9c2 protect -1.0, NTR1 ag 6.2 and AHR activator 12.4.
`CC(CCC(=O)O)C1CCC2C3CC(O)C4CC(O)CC[C@]4(C)C3CCC12C` (some centres undefined) gave GRIN3A LBD mod 0.8 and H9c2 protect 3.8.
For CCOC(=O)c1c(NCc2ccccc2)n[nH]c1C the results were GRIN3A LBD mod -8.2, SUMO Mot1 rescue -6.9, AI-2 QS modul 12.9, H9c2 protect 0.2, NTR1 ag 1.1 and AHR activator 47.7*.
For O=C(Nc1cc(C(F)(F)F)ccc1N1CCCC1)C1CCCO1 (centres undefined) the results were GRIN3A LBD mod 0.2, SUMO Mot1 rescue 12.0, H9c2 protect -1.3, NTR1 ag -3.0 and AHR activator 1.1.
O=C(COc1cccc2c1CCNC2=O)Nc1cccc(F)c1 was read as GRIN3A LBD mod 0.3, SUMO Mot1 rescue -17.9, AI-2 QS modul -12.8, H9c2 protect 74.1*, NTR1 ag -0.3 and AHR activator 49.1*.
CC(Oc1ccc2ccc(=O)oc2c1)C(=O)NCC1CCC(C(=O)O)CC1 (centres undefined) was read as GRIN3A LBD mod -2.4, SUMO Mot1 rescue -8.2, AI-2 QS modul 1.1, H9c2 protect -3.6, NTR1 ag -2.5 and AHR activator -1.2.
`Cc1cc2c(cc1S(=O)(=O)N1CCN(c3cccc(C)c3C)CC1)OCCN2C` gave GRIN3A LBD mod 1.7, SUMO Mot1 rescue -4.1, AI-2 QS modul 19.7, H9c2 protect -23.3, NTR1 ag 0.5 and AHR activator 2.7.
Screening N/C(=N\N=C/c1ccc(F)cc1)N/N=C\c1ccc(F)cc1 returned GRIN3A LBD mod 4.7, SUMO Mot1 rescue -28.6, AI-2 QS modul 27.9, H9c2 protect -18.5, NTR1 ag 6.2 and AHR activator 14.3.
CCOC(=O)C1=C(COC(=O)COc2ccc(Br)cc2)NC(=O)NC1C (centres undefined) was read as GRIN3A LBD mod 1.0, SUMO Mot1 rescue inactive, AI-2 QS modul 35.8, H9c2 protect -12.1, NTR1 ag 1.5 and AHR activator 0.0.
`CC(C)(C)c1nnc(N/N=C/c2ccccc2)n(N)c1=O` gave GRIN3A LBD mod -2.1, SUMO Mot1 rescue -9.2, AI-2 QS modul 4.2, H9c2 protect 7.8, NTR1 ag 0.0 and AHR activator 20.0.
Screening O=C(N/N=C/c1cccc([N+](=O)[O-])c1)c1cc(-c2ccc3c(c2)OCO3)n[nH]1 returned GRIN3A LBD mod 29.2*, SUMO Mot1 rescue -6.2, AI-2 QS modul 14.5, H9c2 protect -1.2, NTR1 ag -0.7 and AHR activator 20.4.
`O=C(/C=C/c1ccco1)Nc1nc(-c2ccccc2)cs1` gave GRIN3A LBD mod -15.6, SUMO Mot1 rescue 23.4, AI-2 QS modul 16.2, H9c2 protect 2.1, NTR1 ag 13.7 and AHR activator 8.3.
Screening COC(=O)c1ccc(NC(=O)CSC2=NC(=O)C(c3ccccc3)C(=O)N2)cc1 (centres undefined) returned GRIN3A LBD mod 11.6*, SUMO Mot1 rescue -9.7, AI-2 QS modul -7.0, H9c2 protect 3.9, NTR1 ag 0.1 and AHR activator -0.7.
Screening O=C1CC(c2ccc(S(=O)(=O)NCc3ccncc3)cc2)CN1 (centres undefined) returned GRIN3A LBD mod -1.0, SUMO Mot1 rescue 73.1, AI-2 QS modul 23.6, H9c2 protect -11.1, NTR1 ag -4.0 and AHR activator 78.0*.
Screening N#Cc1ccccc1OCC(=O)Nc1nc(-c2ccccn2)cs1 returned H9c2 protect 63.1*.
`Nc1nc2ccc(N3CCOCC3)cc2s1` gave GRIN3A LBD mod 11.7*, SUMO Mot1 rescue -8.4, H9c2 protect -31.9, NTR1 ag -0.1 and AHR activator 13.1.
COc1cccc(/C=N/Nc2nnc(C)n2N)c1OCc1ccccc1Cl was read as GRIN3A LBD mod -6.4, SUMO Mot1 rescue -17.9, AI-2 QS modul 10.7, H9c2 protect -3.0, NTR1 ag 1.7 and AHR activator 56.8*.
Screening CCOc1cc(/C=N/O)cc(Br)c1OCC returned GRIN3A LBD mod 1.1, SUMO Mot1 rescue 12.0, AI-2 QS modul 16.9, H9c2 protect 11.7, NTR1 ag 1.0 and AHR activator -2.2.
Screening COc1ccc(-c2n[nH]c(C)c2-c2ccc(Cl)cc2)c(O)c1OC returned GRIN3A LBD mod -17.8, SUMO Mot1 rescue 4.0, AI-2 QS modul 2.0, H9c2 protect 19.1, NTR1 ag 7.9 and AHR activator 7.4.
Screening O=C(Nc1ccccc1C(=O)O)c1cc(S(=O)(=O)Nc2ccccc2)ccc1Cl returned GRIN3A LBD mod -2.2, SUMO Mot1 rescue 2.1, AI-2 QS modul 33.7, H9c2 protect 17.6, NTR1 ag 0.2 and AHR activator 0.9.
`Clc1ccc(/C=N/Nc2ncnc3ccccc23)cc1Cl` gave GRIN3A LBD mod 16.7*, SUMO Mot1 rescue 78.6, AI-2 QS modul 13.7, H9c2 protect 35.2, NTR1 ag 14.9 and AHR activator 57.9*.
For COc1ccccc1NC(=O)c1cc([N+](=O)[O-])ccc1N1CCOCC1 the results were GRIN3A LBD mod 3.0, SUMO Mot1 rescue -11.9, AI-2 QS modul 18.9, H9c2 protect -5.8, NTR1 ag 1.8 and AHR activator 59.7*.
Screening O=C(Nc1ccc2c(c1)OCO2)c1cnn2c(C(F)(F)F)cc(-c3ccco3)nc12 returned GRIN3A LBD mod -3.4, SUMO Mot1 rescue -2.5, H9c2 protect 93.1*, NTR1 ag 5.3 and AHR activator 19.3.
Screening O=S(=O)(Nc1ccc(-n2cccc2)cc1)c1ccc(Cl)cc1Cl returned GRIN3A LBD mod 13.5*, AI-2 QS modul 0.0, H9c2 protect -16.6, NTR1 ag 12.1 and AHR activator 0.9.
For CCOC(=O)C1(C(=O)OCC)CC1c1ccccc1 (centres undefined) the results were GRIN3A LBD mod -1.6, SUMO Mot1 rescue 2.3, AI-2 QS modul 22.5, H9c2 protect -2.3, NTR1 ag -0.6 and AHR activator 0.7.
